Assay results as given in PubChem BioAssay (EPA / NIEHS).
Activity calls are given as the source filed them. The calls were made as follows: active = hit-call score of the fitted dose curve at least 0.9, where 1 is the maximum; inactive = score below 0.9.

Assay: ATG_Oct_MLP_CIS: Attagene CIS-FACTORIAL HepG2 Assay for human Octamer-Binding Transcription Factor (Oct) (AID 2282993)
Conditions: HepG2 Attagene cis-factorial Oct reporter, mRNA; actives raise or lower the signal
Method: ATG_CIS is a cell-based, multiplexed-readout assay that uses HepG2, a human liver cell line, with measurements taken at 24 hours after chemical dosing in a 24-well plate.ATG_Oct_MLP_CIS is one of 52 assay component(s) measured or calculated from the ATG_CIS assay. It is designed to make measurements of mRNA induction, a form of inducible reporter, as detected with fluorescence intensity signals by Reverse transcription polymerase chain reaction (RT-PCR) and Capillary electrophoresis technology.Data from the assay component ATG_Oct_MLP_CIS was analyzed into 1 assay endpoint. This assay endpoint, ATG_Oct_MLP_CIS, was analyzed with bidirectional fitting relative to DMSO as the negative control and baseline of activity. Using a type of inducible reporter, measures of mRNA for gain or loss-of-signal activity can be used to understand the reporter gene at the transcription factor-level as they relate to the gene POU2F1. Furthermore, this assay endpoint can be referred to as a primary readout, because this assay has produced multiple assay endpoints where this one serves a reporter gene function. To generalize the intended target to other relatable targets, this assay endpoint is annotated to the dna binding intended target family, where the subfamily is POU domain protein.
Human liver HepG2 cells are transiently transfected with multiple reporter transcription units (MRTUs) in 6-well plates using FuGene 6 reagent (Roche; 3 ml FuGene/1 mg DNA). The MRTU constructs are regulated by a cis-regulating element (promoter). […] A major difference between the CIS and TRANS system is that in CIS activities of endogenous TFs are measured, whereas the TRANS assay evaluates changes in activities of exogenous, chimeric NR-Gal4 proteins. […] At the end of 24 hour incubation, total RNA was isolated using TriZol reagent (Invitrogen). The isolated RNA is then reverse-transcribed using oligo(dT) primer and Mo-MLV reverse transcriptase (Invitrogen) with DNAse I (Ambion) treatment for 30 min. The one-tenth of the produced cDNA was amplified by PCR using Taq DNA polymerase (Invitrogen) and two reporter sequence-specific primers. The PCR products were fluorescently labeled by primer extension with 6-arboxyfluorescein (6-FAM) 5'-labeled reporter sequence-specific primer (2 min at 95 C, 20 s at 68 C and 10 min at 72 C) and these products were digested with 5U of HpaI (New England Biolabs) for 2h at 37 C. The fragments were purified using Qiaquick PCR columns (Qiagen), analyzed on an ABI 3130xL genetic analyzer (Applied Biosystems) with peak positions identified by using a set of X-rhodamine (ROX)-labeled MapMarker1000 molecular weight standards (BioVentures). The raw capillary electrophoresis data was processed using Attagraph software (Attagene).

Question: For `C=CC(F)(F)C(F)(F)C(F)(F)C(F)(F)C(F)(F)C(F)(F)C(F)(F)C(F)(F)F`, which outcome is on record?
Answer: inactive

Question: Which outcome does the source give for `CCc1ccc(C(c2ccc(CC)cc2)C(Cl)Cl)cc1` here?
Answer: inactive

Question: Which outcome does the source give for `O=P(O)(O)OCCC(F)(F)C(F)(F)C(F)(F)C(F)(F)C(F)(F)C(F)(F)F` here?
Answer: inactive

Question: For `CCCCCCCCC(F)(F)C(F)(F)C(F)(F)C(F)(F)C(F)(F)C(F)(F)F`, which AC50 is on record?
Answer: 89.3 µM (active)

Question: For `c1ccc(-c2ccccc2-c2ccccc2)cc1`, which outcome is on record?
Answer: inactive

Question: With `O=C(O)C(F)(F)C(F)(F)F` as the compound, how does the outcome read?
Answer: inactive

Question: With `O=C(O)C(F)(F)C(F)(F)C(F)(F)F` as the compound, how does the outcome read?
Answer: inactive

Question: Which outcome does the source give for `CO[Si](OC)(c1ccccc1)c1ccccc1` here?
Answer: inactive

Question: For `O=C(C=Cc1ccccc1)OCC=Cc1ccccc1`, which outcome is on record?
Answer: inactive

Question: Which outcome does the source give for `Nc1ccc([N+](=O)[O-])cc1O` here?
Answer: inactive

Question: Which outcome does the source give for `CC(C)(C)C(=O)CC(=O)C(F)(F)C(F)(F)C(F)(F)F` here?
Answer: inactive

Question: For `Nc1cc(Cl)c(N)c(Cl)c1`, which outcome is on record?
Answer: inactive

Question: With `O=C(O)C(F)(F)C(F)(F)C(F)(F)C(F)(F)F` as the compound, how does the outcome read?
Answer: inactive

Question: For `CC(Cc1ccc(O)c(O)c1)C(C)Cc1ccc(O)c(O)c1` (stereo not given), which AC50 is on record?
Answer: 20.6 µM (active)

Question: With `FC(F)(F)C(F)(F)C(F)(F)C(F)(F)C(F)(F)C(F)(F)C(F)(F)C(F)(F)CCS` as the compound, how does the outcome read?
Answer: inactive

Question: For `CCCCCC=O`, which outcome is on record?
Answer: inactive

Question: Which outcome does the source give for `CCCCCCS` here?
Answer: inactive

Question: For `O=C(O)C(F)(F)C(F)(F)C(F)F`, which outcome is on record?
Answer: inactive

Question: Which outcome does the source give for `N=C(N)C(F)(F)C(F)(F)C(F)(F)C(F)(F)C(F)(F)C(F)(F)C(F)(F)F` here?
Answer: inactive

Question: With `OCC(F)(F)C(F)(F)C(F)(F)C(F)(F)C(F)(F)C(F)(F)F` as the compound, how does the outcome read?
Answer: inactive

Question: Which outcome does the source give for `CCN(Cc1cccc(S(=O)(=O)O)c1)c1ccc(C(=C2C=CC(=[N+](CC)Cc3cccc(S(=O)(=O)O)c3)C=C2)c2ccc(O)cc2S(=O)(=O)[O-])cc1` here?
Answer: inactive

Question: With `FC(F)(Br)C(F)(F)C(F)(F)C(F)(F)C(F)(F)C(F)(F)Br` as the compound, how does the outcome read?
Answer: inactive

Question: For `OCC(F)(F)C(F)(F)C(F)(F)F`, which outcome is on record?
Answer: inactive

Question: For `C=CC(F)(F)C(F)(F)C(F)(F)C(F)(F)C(F)(F)C(F)(F)C(F)(F)C(F)(F)C=C`, which outcome is on record?
Answer: inactive

Question: With `FC(F)(I)C(F)(F)C(F)(F)C(F)(F)I` as the compound, how does the outcome read?
Answer: inactive

Question: For `CS(C)(=O)=O`, which outcome is on record?
Answer: inactive

Question: For `FC(F)(F)C(F)(F)C(F)(F)C(F)(F)C(F)(F)C(F)(F)CC1CO1` (stereo not given), which outcome is on record?
Answer: inactive

Question: With `C=CC(=O)OCC(F)(F)C(F)(F)C(F)(F)C(F)(F)COC(=O)C=C` as the compound, how does the AC50 read?
Answer: 21.5 µM (active)

Question: With `CC/C=C\CCOC(C)=O` as the compound, how does the outcome read?
Answer: inactive

Question: With `OCC(F)(F)C(F)(F)C(F)(F)C(F)F` as the compound, how does the outcome read?
Answer: inactive

Question: Which outcome does the source give for `CCN(CC)c1ccc2c(C)cc(=O)oc2c1` here?
Answer: inactive

Question: For `O=C(CC(=O)C(F)(F)C(F)(F)F)C(F)(F)F`, which outcome is on record?
Answer: inactive

Question: With `CCc1c(Br)c(Br)c(Br)c(Br)c1Br` as the compound, how does the outcome read?
Answer: inactive

Question: With `CC(C)OC(=O)c1ccccc1C(=O)OC(C)C` as the compound, how does the outcome read?
Answer: inactive

Question: Which outcome does the source give for `C=CC/C=C/C/C=C/C/C=C/C` here?
Answer: inactive

Question: For `COC(=O)CCC(F)(F)C(F)(F)C(F)(F)C(F)(F)F`, which outcome is on record?
Answer: inactive

Question: Which outcome does the source give for `OC[C@@H](O)[C@@H](O)[C@H](O)[C@@H](O)CO` here?
Answer: inactive

Question: With `FC(F)(F)C(F)(F)C(F)(F)C(F)(F)C(F)(F)C(F)(F)CCS` as the compound, how does the outcome read?
Answer: inactive

Question: Which outcome does the source give for `O=C(OCCOCCOCCOC(=O)c1ccccc1)c1ccccc1` here?
Answer: inactive

Question: With `O=C(O)C(F)(F)C(F)(F)C(F)(F)C(F)(F)C(F)(F)C(F)(F)C(F)(F)C(F)(F)C(F)(F)C(F)(F)C(F)(F)C(F)(F)F` as the compound, how does the outcome read?
Answer: inactive
